# Data: the antibiotic and cytotoxicity screens of Wong et al. (2023)
# About 3,300 (8.5%) of roughly 39,000 compounds were called active. The sample holds actives, similar compounds and a random draw of the others, so the mix is not that of the screen.
# Tested on: HepG2
# Assay: cytotoxicity call (relative viability < 0.9)
# Details: 10 µM
row,SMILES,cytotoxicity call
1,C[C@@H]1CN([C@@H](C)CO)C(=O)c2cc(NC(=O)Nc3cccc4ccccc34)ccc2O[C@H]1CN(C)C(=O)Nc1ccc(F)cc1,inactive
2,C[C@@H]1CN([C@@H](C)CO)S(=O)(=O)c2ccc(C#C[C@@H](C)O)cc2O[C@@H]1CN(C)C(=O)c1ccccc1,inactive
3,NC[C@H]1CCCN(C(=O)Nc2ccc(Oc3ccccc3)cc2)C1,inactive
4,COCCCOc1ccnc(CS(=O)c2nc3ccccc3[n-]2)c1C.[Na+] (stereo unspecified),inactive
5,C[C@H]1CN([C@@H](C)CO)C(=O)c2c(c3ccccc3n2C)-c2ccccc2CO[C@@H]1CN(C)C(=O)Nc1ccccc1C(F)(F)F,inactive
6,Cc1cc(O)cc2c1O[C@](C)(CCC[C@H](C)CCC[C@H](C)CCCC(C)C)CC2,inactive
7,COc1ccc(NC(=O)N(C)C[C@@H]2OCCCC[C@@H](C)Oc3ccc(NS(=O)(=O)c4ccc(C)cc4)cc3C(=O)N([C@H](C)CO)C[C@H]2C)cc1,inactive
8,CN(C)CCN1C[C@@H]2CN(C(=O)[C@H]3CCOC3)C[C@H]2C1=O,inactive
9,O=C(O)c1nn(Cc2ccccc2)nc1C(=O)O,active
10,CCN1CCN(C(=O)CN2C(=O)c3ccccc3S2(=O)=O)CC1,inactive
11,C[C@@H]1CN([C@H](C)CO)C(=O)c2cc(NC(=O)Nc3ccc(F)cc3)ccc2O[C@@H](C)CCCCO[C@H]1CN(C)Cc1ccc(C(F)(F)F)cc1,active
12,Cc1ccc(CNc2ccc3c(c2)ncn3C2CCCCC2)cc1,inactive
13,C[C@@H]1CN([C@@H](C)CO)C(=O)c2cc(NC(=O)C3CCCCC3)ccc2O[C@@H](C)CCCCO[C@@H]1CN(C)Cc1ccncc1,inactive
14,CS(=O)(=O)Nc1ccc2c(c1)C(=O)NC2=O,inactive
15,O=C(C[C@@H]1CC[C@H]2[C@@H](COC[C@H](O)CN2S(=O)(=O)c2ccccc2F)O1)NCc1ccccc1Cl,inactive
16,COc1ccc(CNC(=O)c2cc3c(c(-c4cccc(-c5cccc(C#N)c5)c4)n2)[C@@H](CCO)N([S@](=O)C(C)(C)C)C3)cc1,inactive
17,C[C@@H]1CN([C@H](C)CO)C(=O)c2cc(NC(=O)Nc3cccc4ccccc34)ccc2O[C@@H]1CN(C)Cc1ccc(C(F)(F)F)cc1,inactive
18,COc1ccc(NC(=O)Nc2ccc3c(c2)C(=O)N([C@@H](C)CO)C[C@H](C)[C@@H](CN(C)C(=O)C2CCCCC2)OCCCC[C@@H](C)O3)cc1,inactive
19,C[C@H](CO)N1C[C@H](C)[C@@H](CN(C)CC2CCCCC2)Oc2c(NC(=O)Cn3cnnn3)cccc2C1=O,inactive
20,O=C(C[C@H]1C[C@H]2c3cc(NS(=O)(=O)c4ccc(F)cc4)ccc3O[C@H]2[C@@H](CO)O1)NCCc1ccccc1,inactive
21,C[C@H]1CN([C@@H](C)CO)C(=O)c2cc(C#Cc3ccncc3)cnc2O[C@@H]1CN(C)S(=O)(=O)c1ccccc1F,active

row,SMILES,cytotoxicity call
1,COCC#Cc1cnc2c(c1)C(=O)N([C@@H](C)CO)C[C@@H](C)[C@@H](CN(C)C(=O)CCN1CCCCC1)O2,inactive
2,C[C@H]1CN([C@@H](C)CO)C(=O)Cc2cc(NC(=O)Nc3ccc(F)cc3)ccc2O[C@H]1CN(C)Cc1ccc(C(F)(F)F)cc1,active
3,Nc1ccccc1S(N)(=O)=O,inactive
4,C=CCOC(=O)[C@@H]1[C@H]2C(=O)O[C@H](c3ccccc3)[C@H](c3ccccc3)N2[C@H](c2ccc(OCCOC(=O)[C@H]3C[C@H]4C(=O)N[C@@H](CC(C)C)C(=O)N4[C@H]3c3ccc(O)cc3)cc2)[C@@]12C(=O)Nc1ccc(I)cc12,inactive
5,C[C@@H]1CN([C@H](C)CO)S(=O)(=O)c2ccc(C#Cc3ccncc3)cc2O[C@@H]1CN(C)C(=O)Nc1ccc2c(c1)OCO2,active
6,C[C@@H]1CN([C@H](C)CO)C(=O)c2cc(NS(=O)(=O)c3ccc(F)cc3)ccc2O[C@@H](C)CCCCO[C@H]1CN(C)CC1CCCCC1,active
7,C[C@@H]1CCCCO[C@@H](CN(C)CC2CC2)[C@H](C)CN([C@@H](C)CO)C(=O)c2cc(NC(=O)CCC(F)(F)F)ccc2O1,inactive
8,CC(C)(C)S(=O)N1Cc2cc(C(=O)NCc3ccc(Oc4ccccc4)cc3)nc(-c3cccc(C#CCC4CCCC4)c3)c2[C@@H]1CCO (stereo partly specified),inactive
9,COc1ccc(CN(C)C[C@@H]2OCCCC[C@H](C)Oc3ccc(NC(=O)Nc4cccc5ccccc45)cc3C(=O)N([C@@H](C)CO)C[C@@H]2C)cc1,inactive
10,C[C@@H]1CCCCO[C@H](CN(C)S(=O)(=O)c2ccc(Cl)cc2)[C@H](C)CN([C@H](C)CO)C(=O)c2cc(NS(=O)(=O)c3ccc(Cl)cc3)ccc2O1,active
11,C[C@@H](NC(=O)C[C@@H]1CC[C@@H](NC(=O)CN2CCOCC2)[C@@H](CO)O1)c1ccccc1,inactive
12,COc1ccc(S(=O)(=O)N(C)C[C@@H]2Oc3cc(Br)ccc3S(=O)(=O)N([C@H](C)CO)C[C@@H]2C)cc1,inactive
13,C[C@H]1CN([C@@H](C)CO)C(=O)c2cc(NS(=O)(=O)c3ccc(Cl)cc3)ccc2O[C@@H]1CN(C)Cc1ccc(Oc2ccccc2)cc1,active
14,COCC(=O)N(C)C[C@H]1Oc2cc(-c3ccc(C#N)cc3)ccc2S(=O)(=O)N([C@H](C)CO)C[C@H]1C,inactive
15,C[C@H](CO)N1C[C@H](C)[C@H](CN(C)S(=O)(=O)c2ccc(Cl)cc2)Oc2ccc(NC(=O)c3ccncc3)cc2CC1=O,inactive
16,Cc1ccc(S(=O)(=O)Nc2ccc3c(c2)C(=O)N([C@H](C)CO)C[C@H](C)[C@@H](CN(C)Cc2ccc(-c4ccccc4)cc2)O3)cc1,inactive
17,C[C@H]1CCCCO[C@@H](CN(C)S(=O)(=O)c2ccc(F)cc2)[C@@H](C)CN([C@@H](C)CO)C(=O)c2cc(NC(=O)Nc3ccc(F)cc3)ccc2O1,inactive
18,Nc1ncccc1F,inactive
19,CCOC(=O)N(C)C[C@H]1OCc2cn(nn2)CCCC(=O)N([C@@H](C)CO)C[C@H]1C,inactive
20,C[C@@H]1CCCCO[C@@H](CN(C)CC2CC2)[C@H](C)CN([C@H](C)CO)C(=O)c2cc(NC(=O)CCC(F)(F)F)ccc2O1,inactive
21,CC(=O)N[C@@H]1[C@@H](O)[C@H](O)[C@H](CO)O[C@@H]1O,inactive

row,SMILES,cytotoxicity call
1,COc1ccc2c3c([nH]c2c1)[C@H](CO)N(C[C@]13CCN(CC1)Cc1ccccc1OC)C(=O)Nc1ccc(cc1)F,inactive
2,O=c1c(O)c(-c2ccc(O)c(O)c2)oc2c(OC3OC(CO)C(O)C(O)C3O)c(O)cc(O)c12 (stereo unspecified),inactive
3,COc1ccc(S(=O)(=O)N(C)C[C@H]2Oc3ccc(NS(=O)(=O)c4cn(C)cn4)cc3CC(=O)N([C@H](C)CO)C[C@H]2C)cc1,inactive
4,C[C@H](CO)N1C[C@H](C)[C@H](CN(C)CC2CCCCC2)Oc2ccc(NC(=O)CCCCCC(=O)Nc3ccccc3N)cc2C1=O,active
5,C[C@H]1CN([C@@H](C)CO)C(=O)c2cc(NC(=O)Nc3cccc4ccccc34)ccc2O[C@H]1CN(C)Cc1ccc(C(F)(F)F)cc1,inactive
6,CN(C)CCCNC(=O)C[C@@H]1CC[C@H]2[C@@H](COC[C@@H](O)CN2S(=O)(=O)c2ccc(F)cc2)O1,inactive
7,C[C@@H]1CN([C@@H](C)CO)C(=O)c2cc(NC(=O)Nc3ccc(C(F)(F)F)cc3)ccc2O[C@H]1CN(C)C(=O)Nc1ccc(C(F)(F)F)cc1,inactive
8,C[C@@H]1CN([C@H](C)CO)C(=O)c2cc(NS(=O)(=O)c3cn(C)cn3)ccc2O[C@@H]1CN(C)S(=O)(=O)c1cccs1,inactive
9,Nc1ncn([C@@H]2C[C@H](O)[C@@H](CO)O2)c(=O)n1,inactive
10,C[C@H]1CCCCO[C@H](CN(C)Cc2ccc(C(=O)O)cc2)[C@@H](C)CN([C@@H](C)CO)C(=O)c2cc(NS(=O)(=O)c3ccc(Cl)cc3)ccc2O1,inactive
11,Cc1ccc(S(=O)(=O)Nc2ccc3c(c2)C(=O)N([C@H](C)CO)C[C@@H](C)[C@@H](CN(C)Cc2ccc(Oc4ccccc4)cc2)O3)cc1,active
12,C[C@H](CO)N1C[C@H](C)[C@@H](CN(C)Cc2ccc(Cl)c(Cl)c2)Oc2ccc(NC(=O)Nc3ccccc3)cc2C1=O,inactive
13,CC(C)N1C[C@H](C)[C@@H](CN(C)Cc2ccc(Oc3ccccc3)cc2)Oc2c(NC(=O)C3CCNCC3)cccc2C1=O,active
14,C=CC(=O)Nc1cccc([C@@H](CCc2ccc(OC)c(OC)c2)OC(=O)[C@@H]2CCCCN2C(=O)C(=O)C(C)(C)CC)c1,inactive
15,C[C@@H]1CCCCO[C@H](CN(C)Cc2ccc3c(c2)OCO3)[C@H](C)CN([C@H](C)CO)C(=O)c2cc(NC(=O)C3CCCCC3)ccc2O1,active
16,C[N+](C)(CCOc1ccccc1)Cc1ccccc1.O=C([O-])c1cc2ccccc2cc1O,inactive
17,CC(=O)N[C@@H]1[C@@H](OCCOc2ccc(Cl)cc2C)O[C@H](CO)[C@H](O)[C@@H]1O,inactive
18,C[C@H](CO)N1C[C@H](C)[C@H](CN(C)Cc2ccc(-c3ccccc3)cc2)Oc2ccc(NS(=O)(=O)c3ccc(F)cc3)cc2C1=O,inactive
19,C[C@@H]1CCCCO[C@@H](CN(C)C(=O)Nc2ccc(C(F)(F)F)cc2)[C@H](C)CN([C@H](C)CO)C(=O)c2cc(NS(=O)(=O)c3cccs3)ccc2O1,active
20,C[C@H](CO)N1C[C@H](C)[C@@H](CN(C)S(C)(=O)=O)Oc2ccc(NC(=O)NC3CCCCC3)cc2C1=O,inactive
21,CC(=O)c1ccc2c(c1)N(CCCN(C)C)c1ccccc1S2.O=C(O)C=CC(=O)O,inactive
